Source: PubChem BioAssay AID1159580 (chemical genetic matrix, 2015)
Where “and” joins values, the source holds several entries; their conditions need not be identical. Equal entries are not always repeated. Among all 5,500 compounds or so, about 2,000 (36%) were called active. Another 18% or so got no clear call; they are omitted. Cut-off read from the data, not from the text of the source: active = normalized growth mostly below about 0.91 (no sharp cut-off); inconclusive = no clear call, values can overlap the other calls; inactive = mostly above about 0.92. This is one part of the list.

Assay: chemical genetic growth profiling, strain panel (AID 1159580);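 note: tested at 20 µM; growth read once vehicle control cultures reached saturation at 30 °C; 1 = growth at the plate median or of vehicle wells; lower values mean less growth of the strain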
Details: S. cerevisiae deletion strains, growth OD

Measured: normalized growth

Cc1cc(C)nc(NS(=O)(=O)c2ccc(N)cc2)n1
inactive: locus YAL013W, strain DEP1, hits give low values 0.998 | locus YAL021C, strain ccr4, hits give low values 0.957 | locus YAL026C, strain drs2, hits give low values 0.974 | locus YAL030W, strain snc1, hits give low values 0.972 | locus YBL061C, strain skt5, hits give low values 0.985 | locus YBR009C, strain hhf1, hits give low values 0.934 | locus YBR021W, strain FUR4, hits give low values 1.01 | locus YBR023C, strain chs3, hits give low values 0.982 | locus YBR171W, strain sec66, hits give low values 0.989 | locus YBR229C, strain ROT2, hits give low values 0.999 | locus YBR231C, strain swc5, hits give low values 0.998 | locus YBR279W, strain paf1, hits give low values 0.982 | locus YCL011C, strain gbp2, hits give low values 0.96 | locus YCL016C, strain dcc1, hits give low values 0.966 | locus YCL029C, strain bik1, hits give low values 0.981 | locus YCL069W, strain vba3, hits give low values 0.969 | locus YCR088W, strain abp1, hits give low values 0.965 | locus YDL005C, strain med2, hits give low values 0.969 | locus YDL035C, strain GPR1, hits give low values 0.988 | locus YDL040C, strain nat1, hits give low values 0.98 | locus YDL074C, strain BRE1, hits give low values 1.01 | locus YDL101C, strain DUN1, hits give low values 0.99 | locus YDL134C, strain PPH21, hits give low values 0.996 | locus YDL185W, strain tfp1, hits give low values 0.938 | locus YDL192W, strain arf1, hits give low values 0.963 | locus YDR001C, strain nth1, hits give low values 0.963 | locus YDR069C, strain doa4, hits give low values 0.991 | locus YDR101C, strain arx1, hits give low values 1 | locus YDR137W, strain rgp1, hits give low values 0.981 | locus YDR150W, strain NUM1, hits give low values 0.999 | locus YDR159W, strain sac3, hits give low values 0.914 | locus YDR162C, strain NBP2, hits give low values 0.981 | locus YDR195W, strain ref2 0.959 | locus YDR297W, strain sur2, hits give low values 0.983 | locus YDR318W, strain mcm21, hits give low values 0.964 | locus YDR334W, strain swr1, hits give low values 0.985 | locus YDR335W, strain msn5, hits give low values 0.977 | locus YDR388W, hits give low values 0.967 | locus YDR392W, strain spt3, hits give low values 0.91 | locus YDR502C, strain sam2, hits give low values 0.98 | locus YEL003W, strain gim4, hits give low values 0.967 | locus YEL037C, strain rad23, hits give low values 0.983 | locus YEL061C, strain CIN8 (second series), hits give low values 0.972 | locus YEL061C, strain CIN8, hits give low values 1 | locus YER015W, strain faa2, hits give low values 0.996 | locus YER016W, strain bim1, hits give low values 0.96 | locus YER110C, hits give low values 0.99 | locus YER111C, strain swi4, hits give low values 0.965 | locus YER155C, strain BEM2 (second series), hits give low values 1.01 | locus YER155C, strain BEM2, hits give low values 0.996 | locus YER167W, strain BCK2, hits give low values 0.995 | locus YFR010W, strain ubp6, hits give low values 0.996 | locus YGL078C, strain dbp3, hits give low values 0.977 | locus YGL086W, strain mad1, hits give low values 1 | locus YGL167C, strain pmr1, hits give low values 0.977 | locus YGL173C, strain kem1, hits give low values 0.979 | locus YGL227W, strain vid30, hits give low values 0.988 | locus YGL240W, strain doc1, hits give low values 1.01 | locus YGL248W, strain PDE1, hits give low values 0.998 | locus YGL253W, strain hxk2, hits give low values 0.968 | locus YGR135W, strain pre9, hits give low values 0.995 | locus YGR229C, strain SMI1, hits give low values 0.989 | locus YGR252W, strain gcn5, hits give low values 1.17 | locus YHR013C, strain ard1, hits give low values 0.92 | locus YHR027C, strain rpn1, hits give low values 0.973 | locus YHR030C, strain SLT2, hits give low values 0.995 and 0.954 | locus YHR079C, strain IRE1 (second series), hits give low values 0.97 | locus YHR079C, strain IRE1, hits give low values 0.981 | locus YHR094C, strain hxt1, hits give low values 0.968 | locus YHR129C, strain ARP1, hits give low values 0.997 | locus YHR142W, strain chs7, hits give low values 0.968 | locus YHR200W, strain rpn10, hits give low values 0.98 | locus YIL066C, strain RNR3, hits give low values 1.01 | locus YIL073C, strain SPO22, hits give low values 0.842 | locus YIL125W, strain kgd1, hits give low values 0.954 | locus YIR030C, strain dcg1, hits give low values 0.983 | locus YJL092W, strain hpr5, hits give low values 0.981 | locus YJL095W, strain BCK1 (second series), hits give low values 0.983 | locus YJL095W, strain BCK1, hits give low values 1.02 and 0.967 | locus YJL115W, strain asf1, hits give low values 0.968 | locus YJL129C, strain trk1, hits give low values 0.98 | locus YJL134W, strain LCB3, hits give low values 0.985 | locus YJL154C, strain vps35, hits give low values 0.978 | locus YJL164C, strain tpk1, hits give low values 0.963 | locus YJL166W, strain qcr8, hits give low values 1.01 | locus YJL168C, strain set2, hits give low values 0.977 | locus YJL187C, strain SWE1 (second series), hits give low values 0.987 | locus YJR043C, strain POL32, hits give low values 1
